Results filed as inconclusive are left out. Active and inactive are the calls of the source. Calls come from the whole dose curve; as a rule, active = well fitted inhibition curve with a large enough effect; inconclusive = small, poorly fitted or top-dose-only effect; inactive = flat fitted curve, though single readings scatter.

This assay deals with HACAT. Description: qHTS assay to identify novel small-molecules to repurpose for Merkel cell carcinoma treatment (AID 1296009). Note: nearly all actives have a fitted effect of over 60% in size. The following applies: MCC and control cell lines, CellTiter-Glo viability, 72 h; at 44.8 µM (top of the series) unless noted. The method, boiled down: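 Luminescence from CellTiter-Glo, read 10 min after addition at room temperature, reported viability following a 72 hr, 37 degree celsius treatment with NPC or MIPE compounds in titration; values normalized to plate controls.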
On the technique in general: In qHTS, concentration-response curves come from the screen itself.
In the case of `COc1ccc(C(=O)O[C@H]2C=COC=C3C=C4C(=O)N(C)C(=S)C(=O)N4[C@@H]32)cc1Oc1cc(C=O)ccc1O`, the outcome is “inactive [at 17.4 µM]”.
For `Cc1[nH]c(/C=C2\C(=O)Nc3cc(-c4ccccc4)ccc32)c(C)c1CCC(=O)O`, the result was inactive.
Consider `C=C1CC[C@@H](O)[C@]2(C)CC[C@H]3C(=C)C(=O)O[C@@H]3[C@@H]12`, for which the compound was called inactive.
With `COC(=O)c1ccc2c(c1)[nH]c1ncnc(NCCCN3CCCCC3)c12` the entry was “inactive”; with `CC(C)OC(=O)N1CCC(Oc2ncnc3c2cnn3-c2ccc(S(C)(=O)=O)cc2F)CC1`, “inactive”; with `C=C1C(=O)OC2C=C(C)CC/C=C(\CO)CC(O)C12` (centres undefined), “inactive”.
With `C=C1CC[C@H]2C(=C)CC[C@H]3C(=C)C(=O)O[C@@H]3[C@@H]12` the entry was “inactive”; with `C=C1C(=O)OC2CC(C)C(CCC(C)=O)=CCC12` (centres undefined), “inactive”; with `CN(C)c1cccc(Oc2cnc(Nc3cccc(O)c3)nc2)c1`, “inactive”.
With `CC1OC2OC(=O)C3(C)CC4C5(CO5)C5=CC(=O)OC(C)(C)C5=CC(=O)C4(C)C(C1=O)C23` (centres undefined) the entry was “inactive [at 17.4 µM]”; with `CN1CC2CN(c3ccc4oc5ccccc5c(=O)c4c3)CC2C1` (centres undefined), “inactive [at 17.4 µM]”; with `NCC(CNc1nc(Nc2cccc(NC(=O)N3CCCC3)c2)ncc1I)C(=O)c1cccs1` (centres undefined), “inactive”.
As to `O=C(OC1CN2CCC1CC2)N1CCc2ccccc2C1c1ccccc1` (centres undefined), the result was inactive.
With `CN1CCN(C2=Nc3ccccc3Nc3ccc(Cl)cc32)CC1` the entry was “inactive”; with `COC(=O)c1ccnc(-c2cc(C(=O)Nc3ccc(C4(N)CC4)cc3)ccn2)c1`, “inactive”.
`CCC(C)C(=O)Oc1cc(C)ccc1C1(COC(=O)C(C)C)CO1` (centres undefined): the result was inactive.
With `NC(=O)c1cccc2[nH]c(-c3ccc(C4CCCN4)cc3F)nc12` (centres undefined) the entry was “inactive”.
With `C=C1CCC2C(C)(C)CCCC2(C)C1CC/C(C)=C\CO` (centres undefined) the entry was “inactive”; with `CCOC(=O)N1CCC(N2CCC[C@@H](NC(=O)c3ccccc3C)C2)CC1`, “inactive”.
On to `CC(C)S(=O)(=O)c1ccc2nccc(Nc3ccc4scnc4c3)c2c1`, for which the compound was classed as inactive.
With `C=C1CCC[C@]2(C)CC/C(=C(/CO)C(=O)OC)C[C@@H]12` the entry was “inactive”; with `CC(=O)O[C@@H]1CC[C@@]2(C)[C@H](CC[C@@H]3[C@@H]2C[C@H](OC(C)=O)[C@]2(C)[C@@H](C(C)=O)CC[C@@H]32)C1`, “inactive”; with `COc1c(CCC(=O)O)cccc1O[C@@H]1O[C@H](CO)[C@@H](O)[C@H](O)[C@H]1O`, “inactive”.
With `Cc1[nH]c2ccccc2c1CCNC(=O)c1cccs1` the entry was “inactive”; with `O=C(O)CSc1cc(NS(=O)(=O)c2ccc(Br)cc2)c2ccccc2c1O`, “inactive”; with `CN1CCN(C2=Nc3ccccc3Nc3ccc(OS(=O)(=O)C(F)(F)F)cc32)CC1`, “inactive”.
Take `O=C(NCC1(c2nc(-c3ccccc3)cs2)CCOCC1)c1cccc(-c2noc(C(F)(F)F)n2)c1`: the call was inactive.
Consider `COc1ccc2nccc(C(=O)CC[C@@H]3CCN(CC#Cc4cc(F)cc(F)c4F)C[C@@H]3C(=O)O)c2c1`, for which the call was inactive.
With `CCOc1nc(NC(=O)Cc2cc(OC)ccc2OC)cc(N)c1C#N` the entry was “inactive”.
With `COC(=O)C[C@H]1C(C)(C)[C@H](OC(=O)c2ccccc2)C2CC3=C4CC(=O)O[C@@H](c5ccoc5)[C@]4(C)CCC3[C@@]1(C)C2=O` (some centres undefined) the entry was “inactive [at 17.4 µM]”; with `C=C1C(=O)OC2/C=C(\C)CC/C=C(\C=O)C(OC)C(OC(=O)C(C)CC)C12` (centres undefined), “inactive”; with `CCN(CC)CCCCCCNc1cc(OC)cc2c(C)ccnc12`, “inactive”.
With `Fc1ccc(N2CCN(CCC3OCCc4ccccc43)CC2)cc1` (centres undefined) the entry was “inactive”.
On to `C=C(C)C1CCC2(C(=O)O)CCC3(C)C(CCC4C5(C)C(C=O)C(O)C(C)(C)C5CCC43C)C12` (centres undefined), for which the outcome is “inactive [at 17.4 µM]”.
With `Cc1csc(N(C(=O)CSc2ccc(-c3ccccc3)nn2)C2CC2)n1` the entry was “inactive”; with `Cc1c(NC(=O)c2cc3c(s2)CCCC3)cccc1-c1cn(C)c(=O)c(Nc2ccc(C3C(=O)N(C)CCN3C)cc2)n1` (centres undefined), “inactive”.
With `Cc1cc(CS(=O)(=O)c2ccccc2)cc(OCc2ccc(CN3CCCC3CO)cc2)c1` (centres undefined) the entry was “inactive”.
As for `C=C1CC[C@@H]2[C@](C)(CO)[C@H](O)CC[C@@]2(C)[C@@H]1CC(O)C1=CCOC1=O` (some centres undefined), the outcome was inactive.
With `COc1ccc([C@H](Cc2ccncc2)c2ccccc2)cc1OC1CCCC1` the entry was “inactive”.

For the origin of these results see PubChem BioAssay (NCATS).
